Reference: PubChem BioAssay AID1159580 (chemical genetic matrix, 2015)
Values joined by “and” are separate entries in the source; they are usually repeats but may differ in a detail not shown here. Identical values can stand only once. The campaign covered roughly 5,500 compounds. About 2,000 (36%) were called active. Roughly 18% stayed inconclusive and do not appear here. No stated cut-off is given here; in the data, active means normalized growth mostly below about 0.91 (no sharp cut-off); inconclusive means no clear call, values can overlap the other calls; inactive means mostly above about 0.92. This is one part of the list.

Assay: chemical genetic growth profiling, strain panel (AID 1159580);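 further: tested at 20 µM; growth read once vehicle control cultures reached saturation at 30 °C; 1 = growth at the plate median or of vehicle wells; lower values mean less growth of the strain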
Details: growth OD

Measured: normalized growth

CC(CN(C)C)CN1c2ccccc2CCc2ccccc21 (stereo not given)
inactive: S. cerevisiae deletion strains, locus YJR066W, strain TOR1, active compounds read low 0.94 | S. cerevisiae deletion strains, locus YKL009W, strain mrt4, active compounds read low 1 | S. cerevisiae deletion strains, locus YKL068W, active compounds read low 1.01 | S. cerevisiae deletion strains, locus YKL085W, strain MDH1 (second series), active compounds read low 1.02 | S. cerevisiae deletion strains, locus YKL085W, strain MDH1, active compounds read low 1.02 | S. cerevisiae deletion strains, locus YKL160W, strain elf1, active compounds read low 0.978 | S. cerevisiae deletion strains, locus YKL190W, strain CNB1, active compounds read low 1.02 | S. cerevisiae deletion strains, locus YKR001C, strain vps1, active compounds read low 1.02 | S. cerevisiae deletion strains, locus YKR026C, strain gcn3, active compounds read low 0.991 | S. cerevisiae deletion strains, locus YKR091W, strain srl3, active compounds read low 0.977 | S. cerevisiae deletion strains, locus YLL001W, strain dnm1, active compounds read low 0.989 | S. cerevisiae deletion strains, locus YLL026W, active compounds read low 0.979 | S. cerevisiae deletion strains, locus YLL041C, strain sdh2, active compounds read low 0.965 | S. cerevisiae deletion strains, locus YLR027C, strain aat2, active compounds read low 0.974 | S. cerevisiae deletion strains, locus YLR039C, strain RIC1, active compounds read low 1.13 | S. cerevisiae deletion strains, locus YLR058C, strain SHM2, active compounds read low 1.01 | S. cerevisiae deletion strains, locus YLR102C, strain apc9, active compounds read low 1.02 | S. cerevisiae deletion strains, locus YLR113W, strain HOG1, active compounds read low 0.994 | S. cerevisiae deletion strains, locus YLR221C, strain rsa3, active compounds read low 0.982 | S. cerevisiae deletion strains, locus YLR258W, strain gsy2, active compounds read low 0.984 | S. cerevisiae deletion strains, locus YLR262C, strain YPT6 (second series), active compounds read low 1.01 | S. cerevisiae deletion strains, locus YLR262C, strain YPT6, active compounds read low 1.12 | S. cerevisiae deletion strains, locus YLR268W, strain sec22, active compounds read low 1.02 | S. cerevisiae deletion strains, locus YLR320W, strain mms22, active compounds read low 0.947 | S. cerevisiae deletion strains, locus YLR330W, strain CHS5, active compounds read low 1.01 | S. cerevisiae deletion strains, locus YLR342W, strain FKS1 (second series), active compounds read low 1.04 | S. cerevisiae deletion strains, locus YLR342W, strain FKS1, active compounds read low 0.976 | S. cerevisiae deletion strains, locus YLR357W, strain rsc2, active compounds read low 0.967 | S. cerevisiae deletion strains, locus YLR370C, strain arc18, active compounds read low 0.977 | S. cerevisiae deletion strains, locus YLR371W, strain rom2, active compounds read low 1.01 | S. cerevisiae deletion strains, locus YLR384C, strain iki3, active compounds read low 0.979 | S. cerevisiae deletion strains, locus YLR418C, strain cdc73, active compounds read low 1.02 | S. cerevisiae deletion strains, locus YML016C, strain PPZ1, active compounds read low 1.01 | S. cerevisiae deletion strains, locus YML032C, strain rad52, active compounds read low 1.01 | S. cerevisiae deletion strains, locus YML120C, strain ndi1, active compounds read low 0.971 | S. cerevisiae deletion strains, locus YML124C, strain tub3, active compounds read low 1.02 | S. cerevisiae deletion strains, locus YMR058W, strain fet3, active compounds read low 0.971 | S. cerevisiae deletion strains, locus YMR078C, strain ctf18, active compounds read low 1.01 | S. cerevisiae deletion strains, locus YMR125W, strain sto1, active compounds read low 0.973 | S. cerevisiae deletion strains, locus YMR129W, active compounds read low 0.981 | S. cerevisiae deletion strains, locus YMR205C, strain PFK2, active compounds read low 0.97 | S. cerevisiae deletion strains, locus YMR223W, strain ubp8, active compounds read low 1.02 | S. cerevisiae deletion strains, locus YMR231W, strain pep5, active compounds read low 0.984 | S. cerevisiae deletion strains, locus YMR263W, strain SAP30, active compounds read low 1 | S. cerevisiae deletion strains, locus YMR307W, strain GAS1, active compounds read low 1.05 and 1 | S. cerevisiae deletion strains, locus YNL067W, strain RPL9B, active compounds read low 1.01 | S. cerevisiae deletion strains, locus YNL071W, strain lat1, active compounds read low 0.963 | S. cerevisiae deletion strains, locus YNL128W, strain TEP1, active compounds read low 1.03 and 1.02 | S. cerevisiae deletion strains, locus YNL175C, strain NOP13, active compounds read low 1.01 | S. cerevisiae deletion strains, locus YNL183C, strain NPR1, active compounds read low 0.936 | S. cerevisiae deletion strains, locus YNL197C, strain WHI3, active compounds read low 1.02 | S. cerevisiae deletion strains, locus YNL209W, strain ssb2, active compounds read low 0.98 | S. cerevisiae deletion strains, locus YNL224C, strain SQS1, active compounds read low 1.01 | S. cerevisiae deletion strains, locus YNL233W, strain BNI4, active compounds read low 0.998 | S. cerevisiae deletion strains, locus YNL248C, strain rpa49, active compounds read low 0.988 | S. cerevisiae deletion strains, locus YNL250W, strain rad50, active compounds read low 1.03 | S. cerevisiae deletion strains, locus YNL271C, strain bni1, active compounds read low 1.02 | S. cerevisiae deletion strains, locus YNL298W, strain CLA4, active compounds read low 1.02 | S. cerevisiae deletion strains, locus YNL307C, strain MCK1, active compounds read low 1.03 | S. cerevisiae deletion strains, locus YNL322C, strain KRE1 (second series), active compounds read low 0.966 | S. cerevisiae deletion strains, locus YNL322C, strain KRE1, active compounds read low 1.01 | S. cerevisiae deletion strains, locus YNR049C, strain mso1, active compounds read low 0.977 | S. cerevisiae deletion strains, locus YNR052C, strain pop2, active compounds read low 1.02 | S. cerevisiae deletion strains, locus YOL006C, strain TOP1, active compounds read low 0.976 | S. cerevisiae deletion strains, locus YOL012C, strain htz1 1.63 | S. cerevisiae deletion strains, locus YOL147C, strain pex11, active compounds read low 1.02 | S. cerevisiae deletion strains, locus YOR001W, strain rrp6, active compounds read low 0.979 | S. cerevisiae deletion strains, locus YOR061W, strain CKA2, active compounds read low 1.01 | S. cerevisiae deletion strains, locus YOR069W, strain VPS5, active compounds read low 1.01 | S. cerevisiae deletion strains, locus YOR070C, strain gyp1, active compounds read low 1.01 | S. cerevisiae deletion strains, locus YOR080W, strain dia2, active compounds read low 0.971 | S. cerevisiae deletion strains, locus YOR083W, strain WHI5 (second series), active compounds read low 1.05 | S. cerevisiae deletion strains, locus YOR083W, strain WHI5, active compounds read low 0.976 | S. cerevisiae deletion strains, locus YOR106W, strain vam3, active compounds read low 0.939 | S. cerevisiae deletion strains, locus YOR136W, strain idh2, active compounds read low 1.02 | S. cerevisiae deletion strains, locus YOR144C, strain elg1, active compounds read low 1.02 | S. cerevisiae deletion strains, locus YOR184W, strain ser1, active compounds read low 1.04 | S. cerevisiae deletion strains, locus YOR231W, strain MKK1, active compounds read low 0.983 | S. cerevisiae deletion strains, locus YOR265W, strain rbl2, active compounds read low 0.97 | S. cerevisiae deletion strains, locus YOR270C, strain vph1, active compounds read low 0.897 | S. cerevisiae deletion strains, locus YOR290C, strain snf2, active compounds read low 0.927 | S. cerevisiae deletion strains, locus YOR316C, strain cot1, active compounds read low 1.02 | S. cerevisiae deletion strains, locus YPL051W, strain arl3, active compounds read low 0.972 | S. cerevisiae deletion strains, locus YPL055C, strain LGE1, active compounds read low 1.01 | S. cerevisiae deletion strains, locus YPL078C, strain atp4, active compounds read low 0.961 | S. cerevisiae deletion strains, locus YPL106C, strain sse1, active compounds read low 0.956 | S. cerevisiae deletion strains, locus YPL240C, strain hsp82, active compounds read low 0.978 | S. cerevisiae deletion strains, locus YPL241C, strain CIN2, active compounds read low 1.01 and 1 | S. cerevisiae deletion strains, locus YPL256C, strain CLN2, active compounds read low 0.981 | S. cerevisiae deletion strains, locus YPR119W, strain clb2, active compounds read low 1.02 | S. cerevisiae deletion strains, locus YPR141C, strain kar3, active compounds read low 1.01 | S. cerevisiae deletion strains, locus YPR163C, strain tif3, active compounds read low 1.02 | S. cerevisiae deletion strains, locus YPR167C, strain met16, active compounds read low 1.02 | S. cerevisiae deletion strains, strain wtn01, active compounds read low 1.02 | S. cerevisiae strains, strain wild type, active compounds read low 1
